A selection: hits, their analogues and other compounds. The true share with any hit is near 3.4%.
TEAD-YAP inh: TEAD-YAP interaction inhibition. HEK-TIYL cells, TEAD-Gal4/YAP UAS-luciferase luminescence. AID 1259422. actives 1.4% (n = 640,000). inhibition, % at 9.12 µM; in the data active = inhibition above about 32%;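 also: 0% = median of test compound wells and 100% = reference inhibitor wells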
GPR151 activ: human GPR151 activation; Q8TDV0; PathHunter beta-arrestin GPR151 cells, luminescence; activation, % at 11.2 µM; actives 1% (n = 650,000); AID 1508602; in the data active = activation above about 4.9%;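 also: 0% = median of compound wells and 100% = cells with positive control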
MITF inh: blocks human microphthalmia-associated transcription factor. AlphaScreen MITF homodimerization, bead proximity signal. inhibition, % at 2.6 µM. actives 0.91% (n = 650,000). AID 1259374; in the data active = inhibition above about 50%;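 also: 0% = vehicle wells with protein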
Target sequence (O75030 whole entry, looked up): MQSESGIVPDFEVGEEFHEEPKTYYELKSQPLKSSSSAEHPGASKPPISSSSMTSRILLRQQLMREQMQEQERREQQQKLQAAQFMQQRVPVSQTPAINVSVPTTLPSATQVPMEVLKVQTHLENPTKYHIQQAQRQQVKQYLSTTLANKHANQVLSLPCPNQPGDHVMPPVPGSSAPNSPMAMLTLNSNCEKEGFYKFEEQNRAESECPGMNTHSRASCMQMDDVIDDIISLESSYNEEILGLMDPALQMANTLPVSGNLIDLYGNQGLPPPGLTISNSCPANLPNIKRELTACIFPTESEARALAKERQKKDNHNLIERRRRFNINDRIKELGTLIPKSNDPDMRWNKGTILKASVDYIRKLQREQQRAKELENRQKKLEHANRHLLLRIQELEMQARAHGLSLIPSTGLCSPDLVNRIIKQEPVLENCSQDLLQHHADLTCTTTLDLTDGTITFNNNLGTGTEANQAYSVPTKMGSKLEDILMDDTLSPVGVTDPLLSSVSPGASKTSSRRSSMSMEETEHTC
FBW7 activator: human FBW7 E3 ligase activation, primary screen; Q969H0; AlphaScreen FBW7–phospho-cyclin E peptide binding, activator screen; normalized activity (activation), % at 26.1 µM; actives 0.13% (n = 650,000); in the data active = normalized activity above about 1.9%;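 also: purified mutant Fbw7 with reduced substrate affinity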
* hit, by the source's call.

SMILES	TEAD-YAP inh	GPR151 activ	MITF inh	FBW7 activator
O=C(/C=C/Nc1ccccc1Br)c1ccccc1	83*	-6	9	0
N#Cc1ccccc1NC(=O)Cn1ncc(Cl)c(Cl)c1=O	55*	-1	10	0
COc1cc(-c2nc3ccc(C(=O)NCCc4ccccc4)cc3nc2-c2cc(OC)c(OC)c(OC)c2)cc(OC)c1OC	8	0	10	0
CC(=O)c1c(C)[nH]c(C(=O)CN2C(=O)c3ccccc3S2(=O)=O)c1C	41*	-1	16	0
CN(CCO)C1=CC(=[N+]2CCOCC2)CC(C)(C)C1	5	1	-5	0
O=C(NCCOc1ccc(Cl)cc1)c1ccco1	-5	0	18	2.3*
Cc1[nH]c2ccc(-c3nnc(SCC(=O)N(C(C)C)C(C)C)o3)cc2c1C	36*	-1	18	0
O=C(c1ccc(Oc2ccccc2)cc1)c1coc2ccc(O)cc12	55*	-4	-4	0
COC(=O)c1ccccc1C(=O)N1CCN(c2nc3ccc(SC)cc3s2)CC1	47*	-1	5	0
CCOC(=O)C1=CN(C(C)C)C=C(C(=O)OCC)C1c1ccccc1Br	-4	0	-6	2.0*
CCOc1cc(/C=C2\SC(N)=NC2=O)ccc1OCC(=O)NCc1ccccc1	32*	3	0	0
COc1ccc(/C=C2/C(=O)NC(=O)N(c3ccc(C)cc3)C2=O)c(OC)c1	7	1	17	0
COc1ccc(-c2nc3ccccc3c(=O)n2NCc2cccc(Oc3ccccc3)c2)cc1	78*	0	0	0
COCC(=O)N1CCC[C@@H]1Cn1nc(-c2cccs2)ccc1=O	4	3	-2	0
COCCNC(=S)N(CCN(C)C)Cc1cc2c(C)ccc(C)c2[nH]c1=O	-2	-1	8	0
N#CC1=C(SCC(=O)Nc2cc(Cl)cc(Cl)c2)NC(=O)CC1c1cccs1 (configuration not stated)	43*	-1	-7	0
CCOc1ccc2ncc(C#N)c(Nc3cc(OC)cc(OC)c3)c2c1	45*	0	-10	0
CC1CCC(NC(=O)CN2CCN(Cc3ccccc3Cl)C2=O)CC1 (configuration not stated)	-7	1	-11	0
CC(=O)Oc1ccc(C(=O)N2CCCc3ccccc32)cc1	3	2	6	0
COc1ccc(Cn2c(-c3nonc3N)nc3ccccc32)cc1	-6	1	0	0
CCOCCCNc1ncnc2c1cnn2C	1	0	-14	1.9*
CCCCOc1ccc(C(=O)NC(=S)Nc2ccccn2)cc1	-50	-2	19	1
NC(=O)c1ccccc1Nc1cc(NC(=O)Cc2ccc(F)cc2)ncc1F	15	-1	15	0
Cc1ccc(CNC(=O)c2cnc3ccccn23)o1	-23	-1	27	2.1*
O=C(O)Cc1ccc(N2C(=O)/C(=C\c3ccco3)SC2=S)cc1	6	-2	76*	-1
SMILES	TEAD-YAP inh	GPR151 activ	MITF inh	FBW7 activator
Cc1cccc(-n2c(SCC(=O)Nc3ccc(C)c(C)c3)nc3[nH]ncc3c2=O)c1	14	0	9	0
CN(c1ncnc(N)c1[N+](=O)[O-])C1CCS(=O)(=O)C1 (configuration not stated)	22	-1	10	0
CCn1c(SCC(=O)Nc2cccc([N+](=O)[O-])c2)nnc1-c1ccccc1O	32*	0	-3	0
O=C(CCCc1ccccc1)Nc1ccccc1	-60	0	12	0
CCOC(=O)c1c(NC(=O)C2C3C=CC(C3)C2C(=O)O)sc2c1CC(C)CC2 (configuration not stated)	37*	0	-4	0
CCOC(=O)c1c(NC(=O)CN2CCOCC2)sc(C)c1C	5	1	1	0
COCCOC(=O)c1[nH]c2c(c1C)C(=O)CC(c1ccccc1)C2 (configuration not stated)	49*	0	3	0
CC(=O)Nc1cc2nn(-c3ccccc3)nc2cc1C	50*	-7	-12	0
CCOC(=O)CC(=O)NC(C)(C)Cc1ccc(O)c(C)c1	2	1	-13	0
Cc1cc(Cl)ccc1OCC(=O)Nc1ccccn1	67*	-1	12	0
C=CCOc1ccc(/C=C2/C(=O)ON=C2c2ccccc2)cc1	-2	0	65*	0
COc1cccc(CN2CCC(C(=O)NC(C)C)CC2)c1	3	1	46	1
CC(=O)NC1C(=O)N(Cc2ccccc2)c2ccc(Cl)cc21 (configuration not stated)	4	0	-3	0
Cn1cc(CNc2nncc(-c3ccc4ccccc4c3)n2)cn1	34*	-1	9	0
Cc1cccc(NC(=O)Nc2cnn(-c3cccc(C(=O)Nc4ccc(N5CCOCC5)c(C)c4)c3)c2)c1	-7	-1	-10	0
Cc1ccc(C)c(-c2csc(NC(=O)c3cc([N+](=O)[O-])ccc3Cl)n2)c1	53*	-1	10	0
N/C(=N\N=C/c1ccc(O)cc1O)c1ccccn1	84*	-5	20	-1
O=C1NC(=O)N(c2cccc(F)c2)C(=O)/C1=C\C=C\c1ccco1	-3	0	27	0
O=C(O)Cn1c2ccccc2c2ccccc21	-2	0	-9	0
CCCNc1nc(NCCCN2CCCC2=O)nc2c1ncn2-c1ccsc1	48*	-1	8	0
COc1ccc(CCNc2cc(N3CCN(S(=O)(=O)N(C)C)CC3)ccc2[N+](=O)[O-])cc1OC	39*	2	5	0
Nc1nc(SCC(=O)NC2CCCCC2)nc2sc3c(c12)CCCC3	53*	-2	7	1
Cc1nc2sccn2c1C(=O)Nc1cccc(Oc2ccccc2)c1	-4	-1	10	0
COC(=O)CN(c1ccc(C)cc1)S(=O)(=O)c1c(C)[nH]c(=O)[nH]c1=O	2	2	6	0
COc1ccc2c(c1)CC/C(=C/c1ccc(OC)c(O)c1)C2=O	-15	-1	10	0
SMILES	TEAD-YAP inh	GPR151 activ	MITF inh	FBW7 activator
O=C(CSc1nc2ccccc2c(=O)n1CCCN1CCCCC1)Nc1nccs1	42*	1	5	0
COc1cc(OC)cc(C(=O)N/N=C(\C)CC(=O)Nc2ccc(Br)cc2)c1	54*	1	13	0
CCOc1ccc(NC2=CC(=O)CCC2)cc1	-1	1	-4	0
COc1ccc(-c2nc(NCCCN3CCCC3=O)c3ncn(-c4ccsc4)c3n2)cn1	49*	0	-4	0
O=C(CCl)Nc1ccc2c(c1)OC(F)(F)O2	37*	1	15	0
N#Cc1ccccc1S(=O)(=O)N1CCN(CCO)CC1	-7	0	-5	0
CSc1ccc(C2C(C#N)=C(N)SC(N)=C2C#N)cc1	3	1	9	0
NNC(=O)/C(=C\c1ccco1)NC(=O)c1ccccc1	35*	0	-5	0
O=C1CCCN1CCCNc1nc(Nc2cccnc2)nc2c1ncn2-c1ccsc1	47*	0	-5	0
O=C(NCCCn1ccnc1)c1ccc2cncc(-c3cc4ccccc4o3)c2n1	46*	-1	-2	0
